This is part of a sample that, as a whole, favours compounds with a hit. Of some 83,000 tested, about 20% had one in any assay.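 Note: values are percent growth. 100 is the growth of untreated cells, values between 100 and 0 indicate rising inhibition; between -100 and 0 indicates cell death.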 Values without a mark were called inactive. Active and inactive are the calls of the source. Rule for the calls: active = growth percent below 10; inactive = the rest.
How the values were obtained:
Experiment in all cases: NCI-60 one-dose screen, 48 h (100 = growth as untreated, 0 = no growth, -100 = all killed)
Conditions in all cases: 10 µM unless noted
HCT-15 colon = system: HCT-15 colon
HT29 colon = system: HT29 colon
SNB-75 CNS = system: SNB-75 CNS
SNB-19 CNS = system: SNB-19 CNS
U251 CNS = system: U251 CNS
PC-3 prostate = system: PC-3 prostate
SK-MEL-5 melanoma = system: SK-MEL-5 melanoma
UACC-62 melanoma = system: UACC-62 melanoma
LOX IMVI melanoma = system: LOX IMVI melanoma
SK-MEL-28 melanoma = system: SK-MEL-28 melanoma
SK-MEL-2 melanoma = system: SK-MEL-2 melanoma
EKVX NSCLC = system: EKVX NSCLC
SN12C renal = system: SN12C renal
UO-31 renal = system: UO-31 renal
TK-10 renal = system: TK-10 renal
ACHN renal = system: ACHN renal
A498 renal = system: A498 renal
CCRF-CEM leukemia = system: CCRF-CEM leukemia
MOLT-4 leukemia = system: MOLT-4 leukemia
CAKI-1 renal = system: CAKI-1 renal

| SMILES | growth (HCT-15 colon) [%] | growth (HT29 colon) [%] | growth (SNB-75 CNS) [%] | growth (SNB-19 CNS) [%] | growth (U251 CNS) [%] | growth (PC-3 prostate) [%] | growth (SK-MEL-5 melanoma) | growth (UACC-62 melanoma) | growth (LOX IMVI melanoma) | growth (SK-MEL-28 melanoma) [%] | growth (SK-MEL-2 melanoma) [%] | growth (EKVX NSCLC) | growth (SN12C renal) [%] | growth (UO-31 renal) | growth (TK-10 renal) [%] | growth (ACHN renal) [%] | growth (A498 renal) | growth (CCRF-CEM leukemia) | growth (MOLT-4 leukemia) | growth (CAKI-1 renal) [%] |
| --- | --- | --- | --- | --- | --- | --- | --- | --- | --- | --- | --- | --- | --- | --- | --- | --- | --- | --- | --- | --- |
| CN1CCN(c2ccc(/C=N/Nc3nc4ccccc4c(=O)n3-c3ccccc3)cc2)CC1 | 99.2 | 100 | 95.5 | 105 | 102 | 93.2 | 92.4% | 101% | 122% | 103 | 107 | 100% | 103 | 95.5% | 91.3 | 108 | 89.8% | 105% | 104% | – |
| COc1cc(/C=C2\C(=O)Nc3ccccc32)ccc1OCc1ccc(F)cc1 | 101 | 105 | 106 | 99.3 | 106 | 101 | 102% | 92.7% | 97.3% | 110 | 107 | 97.7% | 100 | 84.7% | 130 | 102 | 89.2% | 102% | 96.8% | – |
| COc1ccc(/C=C(/C)c2ccc3ccc(OC)cc3[o+]2)c(O)c1 | 22.5 | 44.7 | 85.6 | 82.4 | 84.6 | 41.7 | 61.6% | 50.9% | -15.8% (active) | 96 | 94.3 | 55.8% | 85.5 | 69.4% | 174 | 70.2 | 110% | 11.2% | 34.7% | – |
| COc1cc(/C=C2\C(=O)Nc3ccccc32)ccc1OCc1ccc(Cl)cc1 | 93.9 | 109 | 104 | 97.1 | 107 | 94.8 | 103% | 87.6% | 99.8% | 92.9 | 105 | 95.3% | 103 | 81.3% | 136 | 92.7 | 115% | 94.9% | 93.9% | – |
| O=C(CN1CCN(c2cc(=O)n(-c3ccccc3)c3ccccc23)CC1)Nc1nc(-c2ccc(Cl)cc2)cs1 | 39.7 | 63.8 | 67.5 | 64 | 63.8 | 35 | 5.1% (active) | 61.5% | 58.4% | 69.2 | 75.6 | – | 74.1 | 29.5% | 62.4 | 55.1 | 40.7% | 50.7% | – | 49.6 |
| O=C(NNc1nc2cc(F)ccc2n2c(CO)ccc12)c1cnccn1 | 22.9 | 22 | 42.9 | 21.8 | 16.5 | 23.6 | 6.38% (active) | -14.8% (active) | 1.5% (active) | 25.1 | 21.7 | 4.53% (active) | 21.5 | 8.71% (active) | 21 | 10.2 | 8.46% (active) | 7.36% (active) | 2.51% (active) | – |
| COc1cc(/C=C2\C(=O)Nc3cc(Cl)ccc32)ccc1OCc1ccc(F)cc1 | 89 | 105 | 104 | 104 | 111 | 87 | 99% | 88.8% | 93.5% | 105 | 99.8 | 76.5% | 95.9 | 79.8% | 185 | 93.6 | 94.2% | – | 100% | – |
| COc1ccccc1-n1cc(C#N)c(N)c1C(=O)c1ccc(Cl)cc1 | 36.2 | 52.8 | 62.3 | 69.4 | 91.9 | 58 | 60.1% | 46.3% | 67.9% | 74.3 | 78.4 | 86.9% | 90 | 77.4% | 107 | 93 | 57% | 76.3% | 64.2% | – |

Reference: PubChem BioAssay (NCI)
